This note sets out measurements from PubChem BioAssay AID720647 (Broad Institute, 2013).

“And” between values parts separate entries of the source, which are not always exact repeats. Identical values can stand only once. About 1,300 (0.34%) of roughly 380,000 compounds were called active.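 How the source made its calls: active means drop in luminescence signal, shown as inhibition above about 50% in the replicate tests (limit read from the data, passing the limit was not always enough); inconclusive means probably only some replicates passing the limit; inactive means the rest.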 The sample as a whole holds a higher share of actives than the screen did. The source holds several records for some structures; these can differ, active in one and inactive in another.

This assay has as its system Drosophila bursicon receptor LGR2 (rickets). As to the kind of experiment: LGR2 cAMP reporter signal reduction – cell-based, HEK293, CRE-luciferase reporter, bursicon stimulation, primary screen (AID 720647).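 Further: agonist challenge used bursicon conditioned medium at about half maximal strength.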 Conditions: bursicon-stimulated, 4 h, at 9.99 µM, stronger effect = higher value. Background: A reporter such as luciferase makes a cellular process visible.
A word on the inhibition: it is the relative decrease from the control value, in per cent. Regarding `C[C@H](CO)N1C[C@H](C)[C@@H](CN(C)S(=O)(=O)c2ccc(F)cc2)OCCCC[C@H](C)Oc2ccc(NC(=O)CCCN(C)C)cc2C1=O`, the inhibition is -10.7% (inactive).

For `Cc1nc(N2[C@H](CO)[C@H](c3ccccc3)[C@H]2CNCC2CCCCC2)sc1C`, the inhibition is -6.28% (inactive).

As to `Cc1ccc(S(=O)(=O)Nc2ccc3c(c2)C(=O)N([C@H](C)CO)C[C@H](C)[C@H](CN(C)S(=O)(=O)c2ccc(F)cc2)O3)cc1`, the inhibition is 2.4% (inactive).

Turning to `C[C@H](NC(=O)C[C@@H]1CC[C@@H]2[C@H](COC[C@@H](O)CN2Cc2cc(F)ccc2F)O1)c1ccccc1`, the inhibition was 4.84% (inactive).

In the case of `COCC(=O)Nc1ccc2c(c1)OC[C@H](C)N(C(=O)c1cnccn1)C[C@@H](C)[C@@H](OC)CN(C)C2=O`, the inhibition is 10.6% (inactive).

For `COc1ccc(-c2ccccc2[C@H]2[C@@H](CO)N(C(=O)C3CCC3)[C@H]2C#N)cc1`, the inhibition was 3.46% (inactive).

Consider `Cc1ccc(C(=O)N/C(=C/c2ccc(-c3cccc([N+](=O)[O-])c3)o2)C(=O)NCCCN(C)C)cc1`, for which the inhibition was 77.8% (active).

For the compound `COc1ccccc1-c1cn(CC[C@@H]2CC[C@H](NC(=O)c3ccccc3F)[C@H](CO)O2)nn1`, the inhibition is 0.819% (inactive).

As to `COc1ccc2c3c([nH]c2c1)[C@H](CO)N(Cc1cccc(F)c1)CC31CCN(CC2CC2)CC1`, the inhibition was 16% (inactive).

For the compound `Cn1cnc(S(=O)(=O)N2C[C@@H]3N[C@H](C2)C3c2ccc(/C=C/c3ccccc3)cc2)c1` (some centres not stated), the inhibition was 7.15% (inactive) and -2.81% (inactive).

`Cc1ccc(-c2cn3cc(C)ccc3n2)cc1`: the inhibition was 102% (active).

In the case of `CC(C)NC(=O)Nc1ccc2c(c1)CC(=O)N([C@H](C)CO)C[C@@H](C)[C@@H](CN(C)C(=O)Nc1ccc3c(c1)OCO3)O2`, the inhibition is -3.26% (inactive).

Take `C[C@@H]1CCCCO[C@@H](CN(C)C)[C@@H](C)CN([C@H](C)CO)C(=O)c2cc(N(C)C)ccc2O1`: the inhibition is -6.42% (inactive).

For `COc1ccc(CC(=O)NCc2nnc(SCC(=O)Nc3ncc(C)s3)n2C)cc1`, the inhibition is 8.94% (inactive).

Consider `Cc1cccc(-n2ncc(Cl)c(Cl)c2=O)c1`, for which the inhibition is 103% (active).

As to `COCC#Cc1ccc([C@@H]2[C@H](CO)N3C(=O)CN(C(=O)C4CCC4)C[C@@H]23)cc1`, the inhibition is 3.87% (inactive).

Turning to `C[C@H](CO)N1C[C@H](C)[C@H](CN(C)Cc2ccccc2)OCCCC[C@H](C)Oc2ccc(NC(=O)Cc3ccccc3)cc2C1=O`, the inhibition was 24% (inactive).

`O=C(Cn1cc(/C=N/NC(=O)c2cccc(C(F)(F)F)c2)c2ccccc21)Nc1ccc(F)cc1`: the inhibition is 13.4% (inactive).

As for `O=C(O)CC(CC(=O)N1CCOCC1)c1ccccc1` (configuration not stated), the inhibition was 7.83% (inactive).

For the compound `Cc1ccc(-c2cnc3c(c2)C(=O)N([C@H](C)CO)C[C@H](C)[C@@H](CN(C)S(C)(=O)=O)O3)cc1`, the inhibition is 14.4% (inactive).

As to `COc1ccc2c3c(n(C)c2c1)[C@H](CO)N(C(=O)CC1CC1)CC31CCN(Cc2nccs2)CC1`, the inhibition is 4.96% (inactive).

With `CCOC(=O)C1=C(c2ccccc2)NC(=O)NC1c1cc(OC)c(OC)cc1OC` (configuration not stated), the inhibition was 8.83% (inactive).

For the compound `COc1ccc2c3c(n(C)c2c1)[C@H](CO)N(Cc1ccccc1)CC31CN(C(=O)c2ccccc2F)C1`, the inhibition was 13.5% (inactive).

As to `O=C(CSC(=S)N1CCOCC1)c1ccccc1`, the inhibition was 69.5% (active).

Take `O=C(C[C@H]1C=C[C@@H](NC(=O)C2CCOCC2)[C@@H](CO)O1)NCC1CCCCC1`: the inhibition was 25% (inactive).

On to `O=C1COc2ccc(C(=O)COC(=O)c3ccccc3Cl)cc2N1`, for which the inhibition was -31.2% (inactive).

For the compound `COc1ccccc1Cc1c(-c2ccc(F)cc2)nc2ccc(C)cn12`, the inhibition is -38.1% (inactive).

Take `NCCCCCC(=O)N/N=C/c1ccc2nccnc2c1`: the inhibition is -0.608% (inactive).

With `Cc1cc(C)nc(NS(=O)(=O)c2ccc(N/C=C\C(=O)c3cccs3)cc2)n1`, the inhibition was 0.601% (inactive).

For `CCOc1ccc(NC(=O)N2CCN(CC)CC2)cc1`, the inhibition is -10.6% (inactive).

On to `CC(C)NC(=O)N(C)C[C@H]1OCCCC[C@H](C)Oc2ccc(NC(=O)CCC(F)(F)F)cc2C(=O)N([C@H](C)CO)C[C@H]1C`, for which the inhibition is 1.7% (inactive).

For the compound `COc1cccc(/C=C/c2ccc3ccccc3n2)c1OC(C)=O`, the inhibition was 84.6% (active).

Turning to `C[C@@H]1CN([C@@H](C)CO)C(=O)c2cc(-c3ccc(F)cc3)cnc2O[C@H]1CN(C)C(=O)c1ccncc1`, the inhibition is 1.63% (inactive).

For the compound `COc1cccc2cc(C(N)=O)/c(=N\NC(=O)c3ccccc3)oc12`, the inhibition is 72.2% (active).

On to `O=C(NCc1ccco1)/C(=C\c1cccc([N+](=O)[O-])c1)NC(=O)c1ccco1`, for which the inhibition is 21.6% (inactive).

Take `COc1ccc(OC)c(CNC(=O)CCc2nc(-c3cccs3)no2)c1`: the inhibition was 2.08% (inactive).

Regarding `N#C[C@@H]1[C@H](c2ccc(C#Cc3cccc(F)c3)cc2)[C@@H](CO)N1C(=O)C1CCCC1`, the inhibition is 82.4% (active).

`N#C[C@@H]1[C@@H](c2ccc(C#Cc3cccc(F)c3)cc2)[C@H](CO)N1C(=O)C1CCOCC1`: the inhibition is -34.2% (inactive).

Turning to `COc1ccc(-c2cn(CC[C@H]3CC[C@@H](N)[C@H](CO)O3)nn2)cc1`, the inhibition was -5.75% (inactive).

As to `O=C(COC(=O)c1ccccc1)c1ccc2c(c1)OCCO2`, the inhibition is 66.7% (active).

In the case of `CCNC(=O)C[C@@H]1CC[C@H]2[C@@H](COC[C@@H](O)CN2C(=O)c2cc(Cl)cc(Cl)c2)O1`, the inhibition is 11.4% (inactive).

As to `O=C(Nc1ccccc1)N1CCCCN2[C@H](CO)[C@@H](c3ccc(-c4ccccc4F)cc3)[C@H]2C1`, the inhibition was 17.4% (inactive).

As for `CCCN1[C@@H]2c3ccc(C4=CCCC4)c(=O)n3C[C@@H]2[C@@H](CO)[C@@H]1C(=O)NCc1ccccn1`, the inhibition was -8.46% (inactive).

For the compound `O=C(C[C@H]1C=C[C@@H](NC(=O)Nc2cc(F)ccc2F)[C@H](CO)O1)NCCCN1CCOCC1`, the inhibition was -7.04% (inactive).

Consider `O=C(Nc1ccccc1Cl)/C(Cl)=C(\Cl)S(=O)c1ccccc1` (configuration not stated), for which the inhibition was 98.9% (active).

`CCN(CC)C(=O)Cn1cc(S(=O)(=O)CC(=O)NCc2ccc3c(c2)OCO3)c2ccccc21`: the inhibition was -11.7% (inactive).

On to `COc1ccc2c3c(n(C)c2c1)[C@@H](CO)N(C(=O)c1ccccn1)CC31CN(C)C1`, for which the inhibition was 2.95% (inactive).

Regarding `CN1C(=O)c2cc(NC(=O)C3CC3)ccc2OC[C@H]2O[C@H](CC(=O)O)CC[C@H]21`, the inhibition is -1.87% (inactive).

`CCCC(=O)N1CC2(CN(C(=O)NC(C)C)C2)c2c([nH]c3cc(OC)ccc23)[C@@H]1CO`: the inhibition was 0.057% (inactive).

`C(=N\Nc1ccc2ccccc2n1)/c1ccc2c(c1)OCO2`: the inhibition is 80.4% (active).

Consider `COc1ccc2c3c(n(C)c2c1)[C@@H](CO)N(CC1CC1)CC31CN(C(=O)Nc2c(C)noc2C)C1`, for which the inhibition is -9.38% (inactive).

For the compound `CN1[C@H](C(=O)N2CCc3ccccc3C2)[C@@H](CO)[C@@H]2Cn3c(ccc(-c4cncnc4)c3=O)[C@@H]21`, the inhibition is 1.15% (inactive).

On to `Clc1ccc(-c2cc(C3CCNCC3)[nH]n2)c(Cl)c1`, for which the inhibition was 2.21% (inactive).

Consider `COc1cc(SC)ccc1C(=O)Nc1nc(C)cs1`, for which the inhibition was 102% (active).

In the case of `O=C(C[C@H]1C[C@@H]2c3cc(NC(=O)CC4CC4)ccc3O[C@@H]2[C@H](CO)O1)NCc1cccnc1`, the inhibition is 2.45% (inactive).

For `COc1cccc(C2SCC(=O)N2c2cccc(C)c2)c1OC` (configuration not stated), the inhibition was 7.83% (inactive).

On to `COc1ccc(-c2cn(CC[C@@H]3CC[C@@H](NC(=O)CCN4CCCCC4)[C@@H](CO)O3)nn2)cc1`, for which the inhibition is -11.8% (inactive).

For the compound `C[C@@H]1CN([C@H](C)CO)C(=O)Cc2cc(NS(C)(=O)=O)ccc2O[C@@H]1CN(C)C(=O)Nc1ccc2c(c1)OCO2`, the inhibition was -12.8% (inactive).

With `C[C@H](CO)N1C[C@H](C)[C@H](CN(C)C(=O)Nc2ccccc2C(F)(F)F)OCc2cn(nn2)CCCC1=O`, the inhibition was 3.25% (inactive).

For `Nc1nc2c(Br)ccc(Br)c2cc1C(=O)NCCc1ccccc1`, the inhibition is -7.19% (inactive).

In the case of `C[C@H]1CN([C@@H](C)CO)C(=O)c2cccc(NS(=O)(=O)c3ccccc3)c2O[C@@H]1CN(C)S(=O)(=O)c1cn(C)cn1`, the inhibition was 6.37% (inactive).

On to `C[C@@H]1CN([C@@H](C)CO)C(=O)CCCn2cc(nn2)CO[C@H]1CN(C)Cc1ccc(C(=O)O)cc1`, for which the inhibition was 6.13% (inactive).

`CO[C@@H]1CN(C)C(=O)c2ccc(NC(C)=O)cc2OC[C@@H](C)N(CC2CC2)C[C@H]1C`: the inhibition was -1.72% (inactive).

For `CCC(=O)N1CCC2(CC1)CN(S(C)(=O)=O)[C@@H](CO)c1c2c2ccc(OC)cc2n1C`, the inhibition is -17.4% (inactive).

Regarding `C[C@H](CO)N1C[C@H](C)[C@H](CN(C)Cc2ccncc2)Oc2ccc(NC(=O)C3CCCCC3)cc2CC1=O`, the inhibition is 10.2% (inactive).

On to `O=C(CSc1ccccc1F)NC1CCS(=O)(=O)C1` (configuration not stated), for which the inhibition was 23.4% (inactive).

Consider `Cc1ccc(N2CCN(c3ccc([N+](=O)[O-])cn3)CC2)c(C)c1`, for which the inhibition is 4.63% (inactive).

With `COCCCN(C(=O)Cn1ncc2c(=O)oc3ccc(C)cc3c21)C(C)c1ccncc1` (configuration not stated), the inhibition is 0.725% (inactive).

As for `O=c1oc2ccccc2cc1-c1cn(-c2ccccc2)c(=S)[nH]1`, the inhibition was 102% (active).

Turning to `CCOC(=O)C1=C(c2ccc(OC)cc2)C(=O)c2ccccc2C1=O`, the inhibition was 99.6% (active).

As for `Cn1cnc(S(=O)(=O)N2C[C@@H]3N[C@H](C2)C3c2ccc(-c3ccccc3F)cc2)c1` (some centres not stated), the inhibition was 53% (active) and -30.1% (inactive).

Turning to `O=C(C[C@@H]1CC[C@H](NC(=O)C2CCOCC2)[C@@H](CO)O1)Nc1ccccc1`, the inhibition was -3.27% (inactive).
